hgDAF-12 ag – H. glycines DAF-12 receptor agonists, primary screen, cell-based, luminescence, HEK293, GAL4 fusion, UAS-luciferase | Nuclear hormone receptor DAF-12 (Heterodera glycines), GAL4 fusion | HEK293 GAL4-hgDAF12 UAS-luciferase reporter, agonist luminescence; normalized to butyrate control | activation, % at 6.8 µM | actives 1.8% (n = 370,000) | AID 687014, 2013;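 active = activation above a cutoff set at the mean of all screened compounds plus 3 SD, cut at about 10% in these data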
hcDAF-12 act – H. contortus DAF-12 nuclear receptor activators, primary screen, cell-based, luminescence, HEK293, lit1-tk-luc reporter; HEK293 hcDAF-12 lit1-tk-luc reporter; 0% DMSO, 100% Δ7-dafachronic acid; activation, % at 6.8 µM; actives 1.4% (n = 370,000); AID 652067, 2013;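 active = activation above the mean of all tested compounds plus 3 SD, cut at about 5.5% in these data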
ssDAF12 agonist – S. stercoralis DAF-12 nuclear receptor activators, primary screen, cell-based, luminescence, HEK293, GRIP1 co-expression, lit1-tk-luc; activation, % at 6.8 µM; HEK293 ssDAF-12/GRIP1 lit1-tk-luc reporter; % of 3 µM dafachronic acid response; Nuclear hormone receptor DAF-12 (Strongyloides stercoralis); actives 1% (n = 370,000);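 active = activation above the mean over all tested compounds plus 3 SD, cut at about 0.9% in these data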
DAX1 inh-1 – DAX1 (NR0B1) inhibitors, primary screen, cell-based, HEK293, Gal4-DAX1, luciferase luminescence | HEK293 Gal4-DAX1 luciferase reporter | Nuclear receptor subfamily 0 group B member 1 (Homo sapiens), P51843 | AID 504766, 2011 | inhibition, % at 6.75 µM | actives 0.99% (n = 340,000);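 active = inhibition above the mean over all tested compounds plus 3 SD, cut at about 4.2% in these data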;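 note: inhibition shows as a rise in luminescence from relieved DAX1 repression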
Target sequence (P51843 207-470 limits assumed): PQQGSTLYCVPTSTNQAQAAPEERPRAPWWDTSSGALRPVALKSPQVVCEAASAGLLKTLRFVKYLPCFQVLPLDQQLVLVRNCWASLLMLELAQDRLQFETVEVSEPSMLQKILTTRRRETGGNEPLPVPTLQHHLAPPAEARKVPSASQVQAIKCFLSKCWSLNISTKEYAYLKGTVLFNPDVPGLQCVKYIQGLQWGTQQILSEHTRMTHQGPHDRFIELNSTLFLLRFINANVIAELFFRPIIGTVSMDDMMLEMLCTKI
DAX1 inh-2 – DAX1 (NR0B1) inhibitors on StAR promoter, primary screen, cell-based, luminescence, SF-1 (NR5A1), full-length DAX-1; HEK293T StAR-luciferase reporter, SF-1/DAX-1 repression relief; inhibition, % at 6.8 µM; actives 1.1% (n = 370,000); AID 652010, 2013;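 active = inhibition above the mean over all tested compounds plus 3 SD, cut at about 3.6% in these data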;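 note: higher inhibition means more luminescence from relief of DAX-1 repression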
hgDAF12 conf – H. glycines DAF-12 receptor agonists, confirmation, cell-based, luminescence, HEK293, GAL4-LBD fusion. shares compounds with hgDAF-12 ag. actives 80% (n = 3,300). activation, % at 6.8 µM. HEK293 GAL4-hgDAF12 luciferase reporter, agonist mode; percent of butyrate response. AID 743050, 2013;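 active = mean activation over triplicate wells above the hit cutoff derived from the earlier primary screen, cut at about 11% in these data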
LXR ag 2 – LXR agonists, Gal4 luciferase reporter, confirmation, counter-screen for hgDAF-12 agonist project, cell-based, luminescence, HEK293, H. glycines campaign. shares compounds with hgDAF-12 ag. 24 h. activation, % at 6.8 µM. 3,300 tested, under 10 active. AID 743051, 2013;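 active = mean activation of the triplicate above a set limit carried over from the primary screen, none filed active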
Hits are given with their value; - = inactive; . = no result given. In the library only some 4.1% were active in any assay of this set; here they are far more common.

SMILES	hgDAF-12 ag	hcDAF-12 act	ssDAF12 agonist	DAX1 inh-1	DAX1 inh-2	hgDAF12 conf	LXR ag 2
CC1(C)CC(=O)C2=C(C1)OC(N)=C([N+](=O)[O-])C2c1cccs1 (stereo unspecified)	-	-	-	-	-	.	.
COc1ccc(CCNC(=O)c2cc3cc(F)ccc3nc2C)cc1OC	-	-	-	-	-	.	.
COc1ccccc1C(=O)N(C)c1nnc(-c2ccccc2)s1	-	-	-	-	-	.	.
CN(C)c1ccc(/C=N/N=C/c2ccccc2O)cc1	16	-	1.9	-	-	-	-
CCOC(=O)c1sc(NC(=O)c2sccc2C)cc1C	16.7	6.4	1.2	-	-	17.0	-
N/C(=N\OC(=O)c1cccc(Br)c1)c1ccc(Br)cc1	-	-	-	-	-	.	.
Cc1ccc(NC(=O)N2CCCCC2)cc1NC(=O)N1CCCCC1	-	-	-	-	-	.	.
Cc1ccc(NC(=O)c2cncc(Br)c2)c(O)c1	16	6.2	-	-	-	17	-
COc1ccc(C(=O)Nc2ccc(NC(=O)c3ccco3)cc2)cc1	-	-	-	-	-	.	.
COc1cc(OC)cc(-c2cc3cc4c(cc3cn2)OCO4)c1	.	.	.	-	.	.	.
O=C(CCn1c(=O)c2ccccc2n(Cc2ccccc2)c1=O)NCc1ccc2c(c1)OCO2	-	-	-	-	-	.	.
Cc1nc2cc(NC(=O)Nc3cccc4ccccc34)ccc2n1C	18	-	-	-	-	12	-
Cc1n[nH]c2ccccc2c1=O	-	-	-	-	-	.	.
O=C(/C=C/c1ccccc1)C1C(=O)c2ccccc2C1=O	22	-	-	-	-	12	-
O=C(Nc1ccc(SC(F)F)cc1)c1ccc(F)cc1	13.6	-	-	-	-	13.6	-
O=C(N/N=C/c1ccccc1)c1n[nH]c2c1CCCC2	17	-	1.1	-	-	16	-
O=C(Nc1ccccn1)c1csc2c1CCCC2	19	6.0	-	-	-	16	-
COc1ccc(S(=O)(=O)n2ccc(-c3cnc(-c4ccccc4)s3)n2)cc1	-	-	-	-	-	.	.
COc1cc(/C=C/C(=O)OCC(=O)Nc2cccc(F)c2)ccc1O	-	-	-	-	-	.	.
Cc1ccc(NC(=O)c2ccc3nsnc3c2)c(Cl)c1	14.0	5.8	1.1	-	-	15.3	-
O=c1c2ccccc2ncn1-c1ccccc1[N+](=O)[O-]	-	-	-	-	-	.	.
CC1(C)CC2CN(Cc3ccccc3)S(=O)(=O)N2C1 (stereo unspecified)	-	-	-	.	.	.	.
COC(=O)[C@]12C[C@H](CC(=O)N3CCSCC3)C(=O)N(Cc3ccco3)C1=C[C@H](C(C)(C)C)O[C@@H]2C	-	-	-	.	-	.	.
O=C(O)c1ccc(Nc2nc3c(s2)CCCC3)cc1	-	-	-	-	-	.	.
O=C(Nc1ccc2c(c1)CCO2)Nc1nnc([C@H]2C[C@H](O)[C@@H](CO)O2)s1	-	-	-	.	-	.	.
SMILES	hgDAF-12 ag	hcDAF-12 act	ssDAF12 agonist	DAX1 inh-1	DAX1 inh-2	hgDAF12 conf	LXR ag 2
COC(=O)[C@]12C[C@H](CC(=O)N3CCN(C(=O)C4CC4)CC3)C(=O)N(Cc3cccc4ccccc34)C1=C[C@H](C1CCCC1)O[C@@H]2C	-	-	-	.	-	.	.
COc1ccc(NC(=O)c2cc3ccccc3o/c2=N\NS(=O)(=O)c2ccc(C)cc2)cc1	14	6.0	-	-	-	13	-
Cc1cc(Oc2cccnc2)ccc1NC(=O)CCc1c[nH]c2ccccc12	-	-	-	.	-	.	.
O=C(NCCCN1CCOCC1)c1cc(-c2cccs2)on1	24.3	-	-	-	-	46.3	-
CN(CCc1ccccc1)C(=O)c1ccc(NC(=O)Cc2ccc(NC(=O)C3CCN(S(=O)(=O)c4cccc([N+](=O)[O-])c4)CC3)cc2)cc1	-	-	-	-	-	.	.
COc1ccc(/C=N/NC(=O)c2sccc2C)c2ccccc12	15	-	-	6.2	-	-	-
O=C(C[n+]1cc(Br)cc2ccccc21)c1ccc(Br)cc1	-	-	-	-	-	.	.
Cc1csc(NC(=O)c2ccccc2O)n1	-	-	-	-	-	.	.
Cc1cc(N2CCOCC2)ccc1/C=C1/SC(=O)NC1=O	15.7	-	-	-	-	-	-
Oc1ccc(Cl)cc1N=Nc1ccccc1	-	-	-	-	-	.	.
NC(=O)c1cccnc1Nc1cccc([N+](=O)[O-])c1	14	-	-	4.3	-	-	-
Cc1nc(-c2ccc(NC(=O)c3ccccc3C)cc2)cs1	20	-	-	-	-	16	-
CCOC(=O)c1cnc(-c2ccccc2)nc1N	14	-	-	-	4.5	16	-
Fc1ccc(OCc2nc(-c3cccs3)no2)cc1	16	-	-	-	-	12	-
O=C(NCCc1ccccc1Cl)[C@@H]1CCCN1C(=O)[C@@H](NC(=O)N1CCOCC1)C1CCCCC1	-	-	-	.	-	.	.
Cn1nnnc1SCC(=O)Nc1nc2c(s1)CCCC2	13	6.4	-	-	3.7	16	-
CC(=O)c1cc(-c2cc(C(F)(F)F)cc(C(F)(F)F)c2)c(=O)n2c1CCC2	-	-	-	.	-	.	.
C/C(=N/NC(=O)c1cc(C2CC2)[nH]n1)c1cccs1	14.8	5.7	-	-	3.8	-	-
Nc1nonc1-c1noc(COc2ccccc2Cl)n1	-	-	-	-	-	.	.
Nc1nc2ccc(-c3nc4ccccc4o3)cc2s1	14	-	-	-	-	13	-
Cc1cc(C)cc(NC(=O)c2ccc3nc[nH]c3c2)c1	-	-	-	-	-	.	.
O=C(c1ccccc1)c1ccc2c(c1)OCCCO2	15	6.2	-	4.6	-	18	-
CC1CCc2nc3sc4c(c3c(N)c2C1)CCCC4 (stereo unspecified)	14	-	-	-	-	11	-
O=C(Nc1cccc(Cl)c1)c1ccc2c(c1)OCCO2	21	6.5	-	-	-	18	-
O=C(Nc1nccs1)C(Br)C(Br)c1ccccc1 (stereo unspecified)	16	6.4	-	-	-	19	-
O=C1CN(C(=O)NCC(=O)N[C@@H](C(=O)O)c2ccccc2)c2ccccc2N1	-	-	-	-	-	.	.

Source: PubChem
